Data from the supplement of paper PMC12067093, “Discovery and optimisation of a covalent ligand for TRIM25 and its application to targeted protein ubiquitination” (Chemical Science, 2025).
Targets with the largest changes are over-represented here; the source holds about 21,000 in all.

Compound: CC1Cc2ccccc2N1C(=O)C1CCCN(C1)C(=O)CCl (mixture of isomers) [TRIM25 ligand 11 (diastereomer mixture)]
Assay: probe-labelled cysteine peptide fold change vs DMSO (competition) (log2 fold change); higher = less target engagement (more negative = stronger competition)
Details: THP-1, incubation time: 4 h
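Further: competitive chemoproteomic profiling in live THP-1 cells with an iodoacetamide desthiobiotin (IA-DTB) probe, comparing probe-labelled peptide intensities in compound-treated cells against DMSO-treated controls.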

Sequence of UniProt Q9NXH9 (Q9NXH9 whole entry, looked up): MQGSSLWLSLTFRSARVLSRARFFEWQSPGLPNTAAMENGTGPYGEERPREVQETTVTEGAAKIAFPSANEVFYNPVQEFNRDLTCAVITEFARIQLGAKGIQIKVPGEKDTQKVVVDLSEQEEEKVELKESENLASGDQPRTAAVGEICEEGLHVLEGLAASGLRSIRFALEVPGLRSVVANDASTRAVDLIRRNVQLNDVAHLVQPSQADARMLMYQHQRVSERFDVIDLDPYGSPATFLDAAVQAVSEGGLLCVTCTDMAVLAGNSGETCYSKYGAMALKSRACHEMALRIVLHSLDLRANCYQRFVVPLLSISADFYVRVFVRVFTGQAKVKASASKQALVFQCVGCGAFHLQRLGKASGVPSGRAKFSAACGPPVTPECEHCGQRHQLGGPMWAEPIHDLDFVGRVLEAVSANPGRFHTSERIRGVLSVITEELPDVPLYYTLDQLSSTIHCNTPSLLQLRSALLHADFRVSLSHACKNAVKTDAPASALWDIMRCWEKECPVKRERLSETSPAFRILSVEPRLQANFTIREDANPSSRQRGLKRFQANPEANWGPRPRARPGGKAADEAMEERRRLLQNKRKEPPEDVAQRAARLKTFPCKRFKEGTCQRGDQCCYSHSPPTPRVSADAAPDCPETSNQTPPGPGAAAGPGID
Sequence of UniProt Q9Y2K6 (Q9Y2K6 whole entry, looked up): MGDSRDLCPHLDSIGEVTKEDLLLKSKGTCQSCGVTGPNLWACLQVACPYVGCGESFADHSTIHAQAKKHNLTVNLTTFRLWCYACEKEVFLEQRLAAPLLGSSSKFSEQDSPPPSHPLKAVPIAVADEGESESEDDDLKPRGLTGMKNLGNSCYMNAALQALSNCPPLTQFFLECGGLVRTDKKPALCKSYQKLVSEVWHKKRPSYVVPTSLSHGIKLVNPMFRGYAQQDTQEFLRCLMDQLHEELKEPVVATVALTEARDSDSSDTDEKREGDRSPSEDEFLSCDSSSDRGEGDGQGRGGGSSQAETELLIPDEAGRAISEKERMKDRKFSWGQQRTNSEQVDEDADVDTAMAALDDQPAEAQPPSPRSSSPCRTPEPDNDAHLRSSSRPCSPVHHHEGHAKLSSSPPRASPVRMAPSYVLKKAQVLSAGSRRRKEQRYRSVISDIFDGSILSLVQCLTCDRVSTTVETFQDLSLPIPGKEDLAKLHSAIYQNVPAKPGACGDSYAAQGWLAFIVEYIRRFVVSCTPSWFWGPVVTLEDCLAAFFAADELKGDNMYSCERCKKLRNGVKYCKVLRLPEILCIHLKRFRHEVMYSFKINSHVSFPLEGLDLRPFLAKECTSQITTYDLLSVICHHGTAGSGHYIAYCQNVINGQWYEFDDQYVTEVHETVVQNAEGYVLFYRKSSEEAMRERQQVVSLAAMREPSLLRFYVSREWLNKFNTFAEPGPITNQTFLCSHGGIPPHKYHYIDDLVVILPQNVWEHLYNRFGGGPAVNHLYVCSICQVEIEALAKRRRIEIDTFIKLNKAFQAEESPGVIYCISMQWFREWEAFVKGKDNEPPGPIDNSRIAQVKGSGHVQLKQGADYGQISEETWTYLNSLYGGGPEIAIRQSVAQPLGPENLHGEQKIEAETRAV
Sequence of UniProt A4D1P6 (A4D1P6 whole entry, looked up): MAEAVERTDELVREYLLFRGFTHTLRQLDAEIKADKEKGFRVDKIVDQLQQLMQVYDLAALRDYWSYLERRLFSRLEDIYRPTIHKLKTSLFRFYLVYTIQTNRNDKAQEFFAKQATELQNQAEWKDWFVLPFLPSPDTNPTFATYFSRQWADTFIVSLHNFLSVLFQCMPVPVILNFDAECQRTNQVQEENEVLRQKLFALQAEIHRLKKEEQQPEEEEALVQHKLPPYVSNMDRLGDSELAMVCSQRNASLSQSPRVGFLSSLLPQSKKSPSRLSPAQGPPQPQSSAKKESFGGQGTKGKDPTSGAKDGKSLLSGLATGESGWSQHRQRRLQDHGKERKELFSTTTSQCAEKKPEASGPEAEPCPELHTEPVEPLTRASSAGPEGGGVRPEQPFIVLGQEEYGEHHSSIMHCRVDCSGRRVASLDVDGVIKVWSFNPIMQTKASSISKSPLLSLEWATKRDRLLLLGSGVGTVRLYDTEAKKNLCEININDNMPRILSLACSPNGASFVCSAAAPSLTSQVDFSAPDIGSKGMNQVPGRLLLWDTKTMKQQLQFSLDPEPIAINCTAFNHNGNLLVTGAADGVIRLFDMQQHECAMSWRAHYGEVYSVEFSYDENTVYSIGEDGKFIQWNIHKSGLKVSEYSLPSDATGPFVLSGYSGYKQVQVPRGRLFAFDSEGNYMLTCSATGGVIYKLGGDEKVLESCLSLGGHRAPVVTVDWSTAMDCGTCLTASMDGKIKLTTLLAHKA
Sequence of UniProt Q96N46 (Q96N46 whole entry, looked up): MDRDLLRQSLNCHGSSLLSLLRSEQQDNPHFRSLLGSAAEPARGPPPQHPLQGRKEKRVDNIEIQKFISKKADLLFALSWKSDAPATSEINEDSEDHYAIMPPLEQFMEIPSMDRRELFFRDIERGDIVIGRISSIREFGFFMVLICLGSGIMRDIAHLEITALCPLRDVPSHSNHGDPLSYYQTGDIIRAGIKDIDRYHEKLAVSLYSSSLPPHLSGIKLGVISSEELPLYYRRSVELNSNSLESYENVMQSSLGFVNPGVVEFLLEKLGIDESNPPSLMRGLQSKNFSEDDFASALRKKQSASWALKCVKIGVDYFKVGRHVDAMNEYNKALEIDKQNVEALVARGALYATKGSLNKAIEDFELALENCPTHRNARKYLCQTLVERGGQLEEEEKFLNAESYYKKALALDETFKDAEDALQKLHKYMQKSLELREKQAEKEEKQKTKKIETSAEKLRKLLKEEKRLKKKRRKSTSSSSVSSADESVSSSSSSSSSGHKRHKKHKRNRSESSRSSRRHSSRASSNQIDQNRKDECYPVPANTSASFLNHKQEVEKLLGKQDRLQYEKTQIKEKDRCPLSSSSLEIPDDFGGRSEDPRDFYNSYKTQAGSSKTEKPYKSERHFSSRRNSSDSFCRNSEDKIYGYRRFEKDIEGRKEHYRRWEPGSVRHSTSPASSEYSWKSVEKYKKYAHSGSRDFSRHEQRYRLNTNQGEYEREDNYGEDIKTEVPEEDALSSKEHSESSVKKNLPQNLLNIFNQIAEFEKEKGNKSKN
Sequence of UniProt Q9NW82 (Q9NW82 whole entry, looked up): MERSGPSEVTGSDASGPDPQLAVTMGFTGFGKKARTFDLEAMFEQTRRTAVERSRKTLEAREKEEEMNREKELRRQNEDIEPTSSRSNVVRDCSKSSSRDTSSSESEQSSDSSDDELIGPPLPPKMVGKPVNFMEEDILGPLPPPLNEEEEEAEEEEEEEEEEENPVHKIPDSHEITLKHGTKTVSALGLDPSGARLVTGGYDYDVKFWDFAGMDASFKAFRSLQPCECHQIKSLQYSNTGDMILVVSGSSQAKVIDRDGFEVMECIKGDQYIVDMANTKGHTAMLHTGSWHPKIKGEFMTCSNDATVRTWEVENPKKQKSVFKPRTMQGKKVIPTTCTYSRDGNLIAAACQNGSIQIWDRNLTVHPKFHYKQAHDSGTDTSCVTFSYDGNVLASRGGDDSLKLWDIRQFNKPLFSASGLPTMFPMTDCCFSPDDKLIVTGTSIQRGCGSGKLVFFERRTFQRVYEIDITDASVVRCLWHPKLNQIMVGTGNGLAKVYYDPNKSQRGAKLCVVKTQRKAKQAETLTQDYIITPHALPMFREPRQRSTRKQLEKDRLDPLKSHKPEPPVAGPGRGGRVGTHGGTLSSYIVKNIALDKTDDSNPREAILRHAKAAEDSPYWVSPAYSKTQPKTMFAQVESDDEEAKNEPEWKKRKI
Sequence of UniProt Q96CW5 (Q96CW5 whole entry, looked up): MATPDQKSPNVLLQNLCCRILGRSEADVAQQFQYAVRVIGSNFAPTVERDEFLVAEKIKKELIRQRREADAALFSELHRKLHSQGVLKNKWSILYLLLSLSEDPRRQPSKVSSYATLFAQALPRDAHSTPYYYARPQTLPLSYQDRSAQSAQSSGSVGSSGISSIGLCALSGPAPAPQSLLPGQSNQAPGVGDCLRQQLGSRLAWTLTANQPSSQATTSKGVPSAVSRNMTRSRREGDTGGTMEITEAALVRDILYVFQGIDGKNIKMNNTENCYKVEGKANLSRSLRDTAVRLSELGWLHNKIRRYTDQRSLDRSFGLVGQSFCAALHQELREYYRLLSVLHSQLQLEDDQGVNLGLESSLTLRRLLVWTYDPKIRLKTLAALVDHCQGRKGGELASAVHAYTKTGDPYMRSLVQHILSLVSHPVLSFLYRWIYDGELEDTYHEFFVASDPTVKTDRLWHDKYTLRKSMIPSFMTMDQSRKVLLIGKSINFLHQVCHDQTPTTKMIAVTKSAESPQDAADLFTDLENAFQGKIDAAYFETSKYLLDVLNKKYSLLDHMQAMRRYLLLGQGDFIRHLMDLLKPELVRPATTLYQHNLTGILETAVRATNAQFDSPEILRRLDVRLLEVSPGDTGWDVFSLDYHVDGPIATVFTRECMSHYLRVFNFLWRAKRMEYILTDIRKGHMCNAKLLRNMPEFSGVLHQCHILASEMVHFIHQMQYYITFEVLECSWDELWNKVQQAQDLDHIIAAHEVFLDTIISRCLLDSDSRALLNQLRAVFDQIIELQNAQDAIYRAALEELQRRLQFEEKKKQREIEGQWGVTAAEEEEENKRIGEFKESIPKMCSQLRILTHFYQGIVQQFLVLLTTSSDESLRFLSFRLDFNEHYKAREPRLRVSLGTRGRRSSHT
Sequence of UniProt Q8N806 (Q8N806 whole entry, looked up): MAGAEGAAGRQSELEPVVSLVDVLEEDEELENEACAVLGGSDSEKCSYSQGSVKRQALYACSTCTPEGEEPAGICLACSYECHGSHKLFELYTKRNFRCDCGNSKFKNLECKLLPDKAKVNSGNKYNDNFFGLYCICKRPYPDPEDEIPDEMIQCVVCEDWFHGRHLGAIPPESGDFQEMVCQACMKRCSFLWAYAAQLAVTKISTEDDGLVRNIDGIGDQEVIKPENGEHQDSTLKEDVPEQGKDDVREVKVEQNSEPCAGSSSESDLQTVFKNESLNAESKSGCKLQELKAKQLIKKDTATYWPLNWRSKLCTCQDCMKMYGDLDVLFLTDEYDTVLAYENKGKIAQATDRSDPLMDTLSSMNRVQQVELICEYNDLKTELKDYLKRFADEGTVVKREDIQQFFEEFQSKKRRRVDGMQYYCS

Target | probe-labelled cysteine peptide fold change (10 µM) | probe-labelled cysteine peptide fold change (50 µM)
TYK2_P29597_1140_CPCEVYHLMK (UniProt P29597) | -0.0795 | -0.214
WDR91_A4D1P6_246_LGDSELAMVCSQR (UniProt A4D1P6) | -0.0616 | -0.273
TTC27_Q6P3X3_514_ETPSLYCLLGDVLGDHSCYDK (UniProt Q6P3X3) | -0.201 | -0.392
TXNRD1_Q16881_577_IICNTK (UniProt Q16881) | 0.634 | 0.851
WDR7_Q9Y4E6_326_ELLICPPVTR (UniProt Q9Y4E6) | 0.0845 | 0.185
TTF2_Q9UNY4_1118_FVCEGTVEEK (UniProt Q9UNY4) | -0.132 | -0.00382
UAP1L1_Q3KQV9_271_LADPVFIGFCVLQGADCGAK (UniProt Q3KQV9) | -0.0621 | -0.144
URB2_Q14146_1380_LHNVLFSILQCHPK (UniProt Q14146) | 0.199 | 0.859
TTF2_Q9UNY4_50_ATDIPVSHCLLHEDFVVELQGLLLPQDK (UniProt Q9UNY4) | 0.0771 | 0.271
TUBB1_Q9H4B7_12_MREIVHIQIGQCGNQIGAK (UniProt Q9H4B7) | 0.489 | 0.674
UBR1_Q8IWV7_1726_LHLVWQQHCIIEEIAR (UniProt Q8IWV7) | -0.0216 | 0.0386
TTC14_Q96N46_165_DIAHLEITALCPLR (UniProt Q96N46) | 0.0661 | 0.0914
USP19_O94966_1017_LEDKGDTPLELGDDCSLALVWR (UniProt O94966) | -0.14 | -0.0111
USP20_Q9Y2K6_8_DLCPHLDSIGEVTKEDLLLK (UniProt Q9Y2K6) | -0.12 | -0.352
VCPIP1_Q96JH7_940_HCTFPHLPGK (UniProt Q96JH7) | 0.0492 | 0.0163
VPS37A_Q8NEZ2_375_TICHCR (UniProt Q8NEZ2) | 0.905 | 0.772
TTC21B_Q7Z4L5_72_QDVSLCSLLALIYAHK (UniProt Q7Z4L5) | 0.155 | 0.138
TTYH3_Q9C0H2_486_CENTPLIGR (UniProt Q9C0H2) | -0.0936 | -0.00547
TXNRD2_Q9NNW7_279_GCAPSR (UniProt Q9NNW7) | 0.829 | 0.386
TTC30B_Q8N4P2_619_DSVIQECVQFLEHCELHGR (UniProt Q8N4P2) | 0.056 | 0.655
UBE2O_Q9C0C9_598_VQSCPDPAVYGVVQSGDHIGR (UniProt Q9C0C9) | -0.0239 | -0.0974

Target | probe-labelled cysteine peptide fold change (10 µM) | probe-labelled cysteine peptide fold change (50 µM)
UBR5_O95071_1942_SHNDEHSDVLPVLDVCSLK (UniProt O95071) | -0.586 | -0.263
WDR26_Q9H7D7_238_CELTPLK (UniProt Q9H7D7) | -0.0356 | -0.0732
TUBGCP3_Q96CW5_388_TLAALVDHCQGRK (UniProt Q96CW5) | -0.158 | -0.0586
TRMT1_Q9NXH9_376_FSAACGPPVTPECEHCGQR (UniProt Q9NXH9) | 0.157 | 0.015
VEZF1_Q14119_327_TCMSEETSNQK (UniProt Q14119) | -0.186 | -0.42
VPS11_Q9H270_586_EAPGCR (UniProt Q9H270) | 0.694 | 1.1
TXNRD1_Q16881_339_EYCISSDDLFSLPYCPGK (UniProt Q16881) | 0.364 | 0.552
VCP_P55072_174_VVETDPSPYCIVAPDTVIHCEGEPIKR (UniProt P55072) | 0.0996 | -0.0884
UFC1_Q9Y3C8_116_ICLTDHFKPLWAR (UniProt Q9Y3C8) | -0.522 | -0.68
UBR7_Q8N806_374_VQQVELICEYNDLK (UniProt Q8N806) | -0.0738 | 0.0769
TTC27_Q6P3X3_374_NNPVHTLTEVELLAFTSCLLSQPK (UniProt Q6P3X3) | 0.253 | 0.421
VAT1L_Q9HCJ6_253+255_ISAEGVDIVLDCLCGDNTGK (UniProt Q9HCJ6) | 0.196 | -0.072
WDR70_Q9NW82_383_QAHDSGTDTSCVTFSYDGNVLASR (UniProt Q9NW82) | 0.312 | -0.591
VPS45_Q9NRW7_359_NLLEVSEVEQELACQNDHSSALQNIK (UniProt Q9NRW7) | 0.273 | -0.0913
URB1_O60287_315_ELVHNFLMDLCCSLK (UniProt O60287) | -0.0229 | -0.0236
UAP1L1_Q3KQV9_50_AALLAELALLEPEALREHCR (UniProt Q3KQV9) | 0.0804 | 0.0782
UBA1_P22314_234_DNPGVVTCLDEAR (UniProt P22314) | 0.0251 | -0.108
UAP1L1_Q3KQV9_271+278_LADPVFIGFCVLQGADCGAK (UniProt Q3KQV9) | 0.0951 | 0.0877
WNK1_Q9H4A3_1135_VVECQLETHNR (UniProt Q9H4A3) | 0.0982 | 0.156
VAV1_P15498_31_VTWDGAQVCELAQALR (UniProt P15498) | 0.0648 | 0.411
